Test results taken from PubChem BioAssay AID1159580 (chemical genetic matrix, 2015).
Several values for one entry are separate records, joined by “and”; a condition that tells them apart may be missing. Equal entries are not always repeated. In all, about 5,500 compounds went through this assay and about 2,000 (36%) were called active. Not shown: some 18% with an inconclusive outcome. Cut-off read from the data, not from the text of the source: active = normalized growth mostly below about 0.91 (no sharp cut-off); inconclusive = no clear call, values can overlap the other calls; inactive = mostly above about 0.92. Some of the results follow.

Experiment: chemical genetic growth profiling, strain panel (AID 1159580);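 note: tested at 20 µM; growth read once vehicle control cultures reached saturation at 30 °C; 1 = growth at the plate median or of vehicle wells; lower values mean less growth of the strain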
Conditions: S. cerevisiae deletion strains, growth OD

Measured: normalized growth

N#Cc1ccc2c(c1)N(CCCN1CCC(O)CC1)c1ccccc1S2
active: locus YDR392W, strain spt3, active compounds read low 0.72
inactive: locus YAL013W, strain DEP1, active compounds read low 1 | locus YAL021C, strain ccr4, active compounds read low 1.01 | locus YAL026C, strain drs2, active compounds read low 0.99 | locus YAL030W, strain snc1, active compounds read low 0.999 | locus YBL061C, strain skt5, active compounds read low 0.984 | locus YBR009C, strain hhf1, active compounds read low 0.953 | locus YBR021W, strain FUR4, active compounds read low 1 | locus YBR023C, strain chs3, active compounds read low 0.982 | locus YBR171W, strain sec66, active compounds read low 1 | locus YBR229C, strain ROT2, active compounds read low 1.02 | locus YBR231C, strain swc5, active compounds read low 0.994 | locus YBR279W, strain paf1, active compounds read low 0.987 | locus YCL011C, strain gbp2, active compounds read low 0.989 | locus YCL016C, strain dcc1, active compounds read low 0.987 | locus YCL029C, strain bik1, active compounds read low 1.03 | locus YCL061C, strain MRC1, active compounds read low 0.992 | locus YCL069W, strain vba3, active compounds read low 0.993 | locus YCR088W, strain abp1, active compounds read low 0.996 | locus YDL005C, strain med2, active compounds read low 0.991 | locus YDL035C, strain GPR1, active compounds read low 1.01 | locus YDL040C, strain nat1, active compounds read low 0.975 | locus YDL074C, strain BRE1, active compounds read low 1 | locus YDL101C, strain DUN1, active compounds read low 1 | locus YDL134C, strain PPH21, active compounds read low 1.01 | locus YDL185W, strain tfp1, active compounds read low 1.03 | locus YDL192W, strain arf1, active compounds read low 1.03 | locus YDR001C, strain nth1, active compounds read low 0.992 | locus YDR069C, strain doa4, active compounds read low 0.995 | locus YDR101C, strain arx1, active compounds read low 1.01 | locus YDR137W, strain rgp1, active compounds read low 1.02 | locus YDR150W, strain NUM1, active compounds read low 0.999 | locus YDR159W, strain sac3, active compounds read low 0.979 | locus YDR162C, strain NBP2, active compounds read low 1.02 | locus YDR195W, strain ref2 1 | locus YDR297W, strain sur2, active compounds read low 0.99 | locus YDR318W, strain mcm21, active compounds read low 1.02 | locus YDR334W, strain swr1, active compounds read low 0.996 | locus YDR335W, strain msn5, active compounds read low 0.996 | locus YDR388W, active compounds read low 1.03 | locus YDR502C, strain sam2, active compounds read low 1.01 | locus YEL003W, strain gim4, active compounds read low 1 | locus YEL037C, strain rad23, active compounds read low 0.996 | locus YEL061C, strain CIN8 (second series), active compounds read low 0.994 | locus YEL061C, strain CIN8, active compounds read low 1 | locus YER015W, strain faa2, active compounds read low 1 | locus YER016W, strain bim1, active compounds read low 0.996 | locus YER110C, active compounds read low 1.02 | locus YER111C, strain swi4, active compounds read low 0.984 | locus YER155C, strain BEM2 (second series), active compounds read low 0.912 | locus YER155C, strain BEM2, active compounds read low 1 | locus YER167W, strain BCK2, active compounds read low 1.01 | locus YFR010W, strain ubp6, active compounds read low 0.999 | locus YGL078C, strain dbp3, active compounds read low 1.01 | locus YGL086W, strain mad1, active compounds read low 1.02 | locus YGL167C, strain pmr1, active compounds read low 0.995 | locus YGL173C, strain kem1, active compounds read low 0.991 | locus YGL227W, strain vid30, active compounds read low 0.996 | locus YGL240W, strain doc1, active compounds read low 0.97 | locus YGL248W, strain PDE1, active compounds read low 1.01 | locus YGL253W, strain hxk2, active compounds read low 0.991 | locus YGR078C, strain PAC10, active compounds read low 0.998 | locus YGR135W, strain pre9, active compounds read low 1.01 | locus YGR229C, strain SMI1, active compounds read low 1 | locus YGR252W, strain gcn5, active compounds read low 1.01 | locus YHR013C, strain ard1, active compounds read low 0.897 | locus YHR027C, strain rpn1, active compounds read low 0.997 | locus YHR030C, strain SLT2, active compounds read low 1.01 and 1.03 | locus YHR079C, strain IRE1 (second series), active compounds read low 1.02 | locus YHR079C, strain IRE1, active compounds read low 1.04 | locus YHR094C, strain hxt1, active compounds read low 1.02 | locus YHR129C, strain ARP1, active compounds read low 1 | locus YHR142W, strain chs7, active compounds read low 0.997 | locus YHR200W, strain rpn10, active compounds read low 1.02 | locus YIL066C, strain RNR3, active compounds read low 1.01 | locus YIL073C, strain SPO22, active compounds read low 1.03 | locus YIL125W, strain kgd1, active compounds read low 1.03 | locus YIR030C, strain dcg1, active compounds read low 1.03 | locus YJL092W, strain hpr5, active compounds read low 1 | locus YJL095W, strain BCK1 (second series), active compounds read low 0.988 | locus YJL095W, strain BCK1, active compounds read low 0.983 and 1.04 | locus YJL115W, strain asf1, active compounds read low 0.994 | locus YJL129C, strain trk1, active compounds read low 0.994 | locus YJL134W, strain LCB3, active compounds read low 1 | locus YJL154C, strain vps35, active compounds read low 0.987 | locus YJL164C, strain tpk1, active compounds read low 0.992 | locus YJL166W, strain qcr8, active compounds read low 0.997 | locus YJL168C, strain set2, active compounds read low 1.02 | locus YJL187C, strain SWE1 (second series), active compounds read low 1.01 | locus YJL187C, strain SWE1, active compounds read low 0.998 | locus YJR043C, strain POL32, active compounds read low 1.01 | locus YJR066W, strain TOR1, active compounds read low 0.955
